In PubChem BioAssay (NCATS):
“And” between values parts separate entries of the source, which are not always exact repeats. Identical values can stand only once. Records with an inconclusive call do not appear. The source made the active and inactive calls. Unless noted, calls follow the shape of the dose curve; as a rule, active = well fitted curve in the direction sought with a large enough effect; inconclusive = small, poorly fitted or top-dose-only effect, or another doubt; inactive = no such curve, though single readings can be large; an effect the other way counts as inactive or inconclusive.

Assays:
[1] = Cell Viability - BJ (AID 421; calls by dose curve;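 also: potency is read from the fitted curve at half-maximal effect; cells exposed to compound for 40 hours at 37 °C before readout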); conditions: BJ fibroblast viability, qHTS
Procedure, shortened: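 Luminescent ATP signal (CellTiter-Glo, 20 min at room temperature) served as the read-out of viable BJ cells after 40 hours of compound treatment. Responses were scaled between DMSO and 100 uM tamoxifen, and AC50 values were obtained by Hill modeling.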

[2] = Cell Viability - Jurkat (AID 426;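 active = dose-dependent loss of cell ATP signal giving a full or clear fitted curve, ranked by lower potency value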;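 also: potency is read from the fitted curve at half-maximal effect; cells exposed to compound for 40 hours at 37 °C before ATP read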); conditions: qHTS
Procedure, shortened: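 Jurkat (Clone E6-1) cells, 5000/well in complete medium, exposed to compounds for 40 hr at 37C; intracellular ATP measured by CellTiter-Glo luminescence after 20 min at room temperature. AC50 from Hill fits.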

[3] = Cell Viability - Hek293 (AID 427;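 active = compounds whose dose-response curve shows a full or clear partial loss of cell viability, called from curve shape rather than a numeric limit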;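 also: potency is read from the fitted curve at half-maximal effect; cells exposed to compound for 40 hours at 37 °C before reading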); conditions: qHTS
Procedure, shortened: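 Luminescent ATP read-out (CellTiter-Glo, 20 min RT) after 40 hr compound exposure at 37 °C in complete medium. Signal normalized to DMSO (basal) and 100 uM tamoxifen (100% inhibition); concentration-response fitted with the standard Hill equation to give AC50.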

[4] = Cell Viability - MRC5 (AID 434; calls by dose curve;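 also: potency is read from the fitted curve at half-maximal effect; potency reflects cytotoxicity seen as loss of intracellular ATP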); conditions: MRC5 lung fibroblast viability, qHTS
Procedure, shortened: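 qHTS cytotoxicity in human lung fibroblast MRC5 cells; 40 hr treatment, 37 °C; cellular ATP by luciferase luminescence; DMSO = 0%, 100 uM tamoxifen = 100% inhibition; Hill-fit AC50.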

[5] = Cell Viability - Mesenchymal (AID 546); conditions: mesenchymal cells viability, qHTS; series mostly up to 91.7 µM;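 also: cells exposed to compound for 40 hours before reading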
Procedure, shortened: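 AC50 values reflect the drop in intracellular ATP in a human kidney mesenchymal line derived from normal glomeruli. Treatment lasts 40 hr at 37 °C in complete medium, and the signal comes from CellTiter-Glo luminescence.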

[6] = Cellular Toxicity (caspase-3) SHSY5Y (AID 657); conditions: SH-SY5Y caspase-3 activation, DMSO zero, 10 µM staurosporine = 100%; series mostly up to 91.7 µM
Procedure, shortened: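 SH-SY5Y human neuroblastoma cells, 1500/well, exposed to compound for 16 hours at 37 °C in complete medium. Caspase-3/7 activity read by Caspase-Glo luminescence after 1 hr at room temperature, normalized to DMSO and 10 uM staurosporine; AC50 from Hill fit.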

[7] = Cellular Toxicity (caspase-3) MRC-5 (AID 659); conditions: MRC-5 cells, luminescence, normalized: DMSO 0%, 10 µM staurosporine 100%; series mostly up to 91.7 µM
Procedure, shortened: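 Concentration-dependent caspase 3/7 activation is measured in human normal lung fibroblasts (MRC-5) following 16-hour treatment. AC50 values come from standard Hill-equation modeling of luminescence normalized to DMSO and 10 uM staurosporine.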

[8] = Cellular Toxicity (caspase-3) Mesangial (AID 660); conditions: mesangial cells, normalized: DMSO 0%, 100 µM tamoxifen 100%; series mostly up to 91.7 µM;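 also: cells exposed to compound for 16 h before the caspase read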
Procedure, shortened: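 Human renal glomerular mesangial cells, 1000/well, 5 h at 37 C before 16 h compound treatment. Caspase-Glo 3/7 luminescence after 20 min; normalized to DMSO and 100 uM tamoxifen, AC50 from Hill fit.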

[9] = Cellular Toxicity (caspase-3) SK-N-SH (AID 661); conditions: SK-N-SH caspase-3 activation, qHTS; series mostly up to 91.7 µM
Procedure, shortened: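 Human SK-N-SH neuroblastoma cells, 1500/well, were exposed to compounds for 16 hours at 37 °C. Caspase-Glo 3/7 luminescence was normalized to DMSO (basal) and 10 uM staurosporine (100%), and AC50 came from a Hill fit.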

[10] = Cellular Toxicity (caspase-3) Hek293 (AID 664); conditions: HEK293 caspase-3 activation, DMSO = 0%, 100 µM tamoxifen = 100%; at 92.2 µM (top of the series);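 also: cells exposed to compound for 16 h at 37 °C before readout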
Procedure, shortened: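 HEK293 cells in complete medium treated 16 h at 37 °C, then Caspase-Glo 3/7 luminescence read after 20 min at room temperature. Normalized to DMSO and 100 uM tamoxifen; AC50 from Hill fit of concentration-response.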

[11] = Cellular Toxicity (caspase-3) N2a (AID 665); conditions: N2a cells, luminescence, normalized: DMSO 0%, 10 µM staurosporine 100%; series mostly up to 92.2 µM;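 also: compound exposure lasted 16 h at 37 °C before readout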
Procedure, shortened: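 Mouse N2a neuroblastoma cells, 1500 per well, treated 16 h at 37 °C in complete medium; caspase-3/7 activity by Caspase-Glo luminescence after 1 h. Normalized to DMSO and 10 uM staurosporine; AC50 from Hill fits.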

[12] = Cell Viability - LYMP1-002 - Assay at 16 hr (AID 948); conditions: LYMP1-002 lymphoblastoid cell viability; series mostly up to 92.2 µM;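 also: 0% = DMSO alone and full effect = 92 µM tetraoctylammonium bromide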
Procedure, shortened: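 LYMP1-002 human lymphoblastoid cells, 2500/well, were treated with compounds for 16 hr at 37 C in complete medium. Viability was read as intracellular ATP by CellTiter-Glo luminescence, and AC50 was derived from a Hill fit to concentration-response data.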

[13] = MultiTox-Fluor Cytotoxicity Assay - LYMP1-003 - Dead Cells (AID 961); conditions: LYMP1-003 lymphoblastoid cells, dead-cell protease fluorescence; series mostly up to 92.2 µM;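 also: 0% = DMSO and 100% = tetraoctylammonium bromide; nearly all actives have a fitted effect of over 70% in size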
Procedure, shortened: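 Human lymphoblastoid LYMP1-003 cells (2500/well) were treated with compounds for 16 hr at 37 C in complete medium. Dead-cell protease release was read by bis-AAF-R110 fluorescence (Ex/Em 485/520). AC50 came from Hill fits, normalized to DMSO and 15 uM tetraoctylammonium bromide.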

[14] = MultiTox-Fluor Cytotoxicity Assay - LYMP1-003 - Live Cells (AID 962); conditions: LYMP1-003 lymphoblastoid cells, MultiTox-Fluor live-cell protease fluorescence; series mostly up to 92.2 µM;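 also: 0% = DMSO only and full loss = 92 µM tetraoctylammonium bromide; cytotoxic hits lower the live-cell protease signal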
Procedure, shortened: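 LYMP1-003 lymphoblastoid cells, 2500/well in complete medium, treated 16 h at 37 C; live-cell protease cleavage of GF-AFC read by fluorescence (Ex/Em 405/510) after 60 min reagent; AC50 from Hill fits of concentration-response.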

[15] = Cell Viability - LYMP1-003 - Assay at 24 hr (AID 963); conditions: LYMP1-003 lymphoblastoid cell viability; series mostly up to 92.2 µM;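 also: plate controls were DMSO only for no effect and tetraoctylammonium bromide positive control for full effect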
Procedure, shortened: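 Human lymphoblastoid LYMP1-003 cells, 2500/well, treated 24 h at 37 C in complete medium. Viability read as intracellular ATP by CellTiter-Glo luminescence after 30 min at room temperature; AC50 from Hill-equation fits of qHTS concentration-response.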

[16] = Cell Viability - LYMP2-008 (AID 980); conditions: LYMP2-008 lymphoblastoid cell viability, qHTS; series mostly up to 92.2 µM;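 also: cells exposed to compound for 24 h at 37 °C; % is scaled to controls: 0 for no effect and ±100 for the full control effect; nearly all actives have a fitted effect of over 60% in size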
Procedure, shortened: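 LYMP2-008 lymphoblastoid cells (2500/well) plated 5 h, then treated 24 h at 37 C in complete medium. Viability read as intracellular ATP by CellTiter-Glo luminescence after 30 min at room temperature; AC50 from Hill fits.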

[17] = qHTS Assay for Identification of Small Molecule Inducers of Hypoxia Response (AID 2120; active = well fitted curve in the direction sought with a large enough effect in the signal ratio, with a control signal flat, not every such curve was filed as active; the % refers to the signal ratio; also: 0% is about no effect); conditions: hypoxia response reporter cells, beta-lactamase ratio readout; series mostly up to 104 µM
Procedure, shortened: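 HRE-bla ME-180 cells in Opti-MEM with 0.5% dialyzed FBS, pre-plated 4-5 h, then compound titration for 17 h at 37 degrees Celsius. CCF4 loaded 2.5 h at room temperature; 460/530 nm ratio gave %Activity and AC50 for induction.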

[18] = biological target: Peroxisome proliferator-activated receptor alpha (Homo sapiens) (UniProt Q07869); test: qHTS assay for small molecule agonists of the peroxisome proliferator-activated receptor alpha (PPARalpha) signaling pathway (AID 651778); conditions: PathHunter PPARalpha complementation, chemiluminescence, 6 h; hits give high values; also: % of control where 0% means no effect
Procedure, shortened: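 Chemiluminescence from complemented enzyme reported PPARalpha activation in cells after 6 hr of compound treatment at 37 C. The detection reagent was incubated for 60 min at room temperature, and compounds were scored as agonists.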

[19] = qHTS assay for small molecule agonists of the antioxidant response element (ARE) signaling pathway measured by Nrf2-dependant transcriptional activity - cell viability counter screen (AID 720653; active = well fitted curve in the direction sought with a large enough effect in the repeat runs; an effect the other way counts as inactive or inconclusive; also: % is scaled to controls: 0 for no effect and ±100 for the full control effect); conditions: ARE-bla HepG2 viability, CellTiter-Glo ATP luminescence, 16 h; hits give low values
Procedure, shortened: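 Cytotoxicity counter screen: intracellular ATP quantified by CellTiter-Glo luminescence in the same ARE-bla HepG2 plates, after 16 h compound exposure and a 2 h beta-lactamase substrate step.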

[20] = qHTS assay for cell viability of the p53RE-bla HCT-116 cell line (AID 743292); conditions: p53RE-bla HCT-116 viability, ATP luminescence, 16 h; series mostly up to 95 µM; also: % is scaled to controls: 0 for no effect and ±100 for the full control effect; nearly all actives have a fitted effect of over 55% in size
Procedure, shortened: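 CellSensor p53RE-bla HCT-116 cells (4,000/well) pre-incubated 5 h at 37 C, then exposed to compounds in DMSO for 16 h at 37 C. Viability read as ATP content by CellTiter-Glo luminescence after 30 min at room temperature.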

Peroxisome proliferator-activated receptor alpha (Homo sapiens), sequence (Q07869 whole entry, looked up): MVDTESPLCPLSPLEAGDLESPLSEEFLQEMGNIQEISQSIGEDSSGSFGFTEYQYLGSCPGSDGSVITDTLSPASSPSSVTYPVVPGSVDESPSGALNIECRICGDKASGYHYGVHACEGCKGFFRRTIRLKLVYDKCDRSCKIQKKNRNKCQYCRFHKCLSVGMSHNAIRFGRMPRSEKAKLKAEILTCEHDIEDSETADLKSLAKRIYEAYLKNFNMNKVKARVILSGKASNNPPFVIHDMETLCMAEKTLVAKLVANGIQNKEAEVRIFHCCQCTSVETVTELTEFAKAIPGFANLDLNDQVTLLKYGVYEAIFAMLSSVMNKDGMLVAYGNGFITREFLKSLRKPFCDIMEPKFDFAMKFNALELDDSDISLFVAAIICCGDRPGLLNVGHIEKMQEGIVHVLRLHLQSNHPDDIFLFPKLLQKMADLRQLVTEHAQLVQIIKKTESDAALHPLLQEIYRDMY

OCCCCO
inactive: Potency [1] > 92 µM | Potency [2] > 92 µM | Potency [3] > 92 µM | Potency [4] > 92 µM | Potency [5] | outcome [6] | outcome [7] | outcome [8] | Potency [9] | caspase-3 activation [10] -2.02% | outcome [11] | outcome [12] | Potency [13] | outcome [14] | outcome [15] | Potency [16] | Potency [17] | max response [18] -0.393% | max response [19] -2.13% | Potency [20]

CCOP(=S)(OCC)SCCSCC
inactive: Potency [1] > 92 µM | Potency [2] > 92 µM | Potency [3] > 92 µM | Potency [4] > 92 µM | Potency [5] | outcome [6] | outcome [7] | outcome [8] | Potency [9] | caspase-3 activation [10] 0.951% | outcome [11] | outcome [12] | Potency [13] | outcome [14] | outcome [15] | Potency [16] | Potency [17] | max response [18] -1.85% and -0.372% | max response [19] -4.12% and 4.55% | Potency [20]

Clc1cccc2ccccc12
inactive: Potency [1] > 92 µM | Potency [2] > 92 µM | Potency [3] > 92 µM | Potency [4] > 92 µM | Potency [5] | outcome [6] | outcome [7] | outcome [8] | Potency [9] | caspase-3 activation [10] -0.708% | outcome [11] | outcome [12] | Potency [13] | outcome [14] | outcome [15] | Potency [16] | Potency [17] | max response [18] -0.995% | max response [19] 5.5% | Potency [20]

N#CC(O)c1ccccc1 (stereo not given)
inactive: Potency [1] > 92 µM | Potency [2] > 92 µM | Potency [3] > 92 µM | Potency [4] > 92 µM | Potency [5] | outcome [6] | outcome [7] | outcome [8] | Potency [9] | caspase-3 activation [10] 0.0339% | outcome [11] | outcome [12] | Potency [13] | outcome [14] | outcome [15] | Potency [16] | Potency [17] | max response [18] 12.9% | max response [19] 12.9% | Potency [20]

CN(C)C(=O)Nc1cccc(C(F)(F)F)c1
inactive: Potency [1] > 92 µM | Potency [2] > 92 µM | Potency [3] > 92 µM | Potency [4] > 92 µM | Potency [5] | outcome [6] | outcome [7] | outcome [8] | Potency [9] | caspase-3 activation [10] 0.171% | outcome [11] | outcome [12] | Potency [13] | outcome [14] | outcome [15] | Potency [16] | Potency [17] | max response [18] -1.29% and 0.409% | max response [19] -4.03% and 2.07% | Potency [20]

ClC(Cl)c1ccccc1
inactive: Potency [1] > 92 µM | Potency [2] > 92 µM | Potency [3] > 92 µM | Potency [4] > 92 µM | Potency [5] | outcome [6] | outcome [7] | outcome [8] | Potency [9] | caspase-3 activation [10] 0.485% | outcome [11] | outcome [12] | Potency [13] | outcome [14] | outcome [15] | Potency [16] | Potency [17] | max response [18] -0.698% | max response [19] -0.372% | Potency [20]
